# PubChem BioAssay AID2113 (National Center for Advancing Translational Sciences (NCATS), 2009)
# Records with an inconclusive call do not appear. A number with no mark means an inactive call. Activity calls are given as the source filed them. The call rests on the fitted dose curve; in most records, active means well fitted curve in either direction with a large enough effect; inconclusive means small, poorly fitted or top-dose-only effect; inactive means no such curve, though single readings can be large or run the other way.
# Target: Lysosomal alpha-glucosidase (Homo sapiens) (UniProt P10253)
# Test: Confirmation of Inhibitors and Activators of Human alpha-Glucosidase From Spleen Homogenate; on activity change, both directions: 0% is about no effect
# Conditions: alpha-glucosidase enzyme activity; series mostly up to 60.5 µM; activity change, both directions: at the top concentration
# Text: NIH Chemical Genomics Center [NCGC]
# NIH Molecular Libraries Probe Production centers Network [MLPCN]
# Assay Submitter (PI): Wei Zheng
# Alpha-glucosidase is responsible for hydrolysis of terminal, non-reducing 1,4-linked alpha-D-glucose residues with release of alpha-D-glucose. It is a lysosomal hydrolase that is required for the degradation of a small percentage (1-3%) of cellular glycogen in human. Deficiency of this enzyme results in glycogen-storage disease type II (GSDII), also referred to as Pompe disease, an autosomal recessive disorder. Structurally normal glycogen is accumulated in lysosomes and cytoplasm in affected patients, primarily in muscle tissues. Excessive glycogen storage within lysosomes may interrupt normal functioning of other organelles and leads to cellular injury. In turn, this leads to enlargement and dysfunction of the entire organ involved (eg, cardiomyopathy and muscle weakness).
# It has reported that the improper folding and trafficking of alpha-glucosidase resultinged from the genetic mutations may account for a significant number of Pomrope patients. […] We optimized this alpha-glucosidase assay in 1536-well plate format for identifying the novel small molecule inhibitors with the structures other than the sugar analogs in order to develop the new pharmacological chaperones. In particular, this assay is directed towards discovering compounds active in a more natural setting, tissue homogenate, that may have been missed by screens of the purified enzyme under more stringent conditions. This assay attempted to confirm hits from the primary screening.
# NCGC Assay Protocol Summary:
# This is a fluorogenic enzyme assay with 4-methylumbelliferyl-alpha-D-glucopyranoside as the substrate and human spleen homogenate containing alpha-glucosidase as the enzyme preparation. Upon hydrolysis of this fluorogenic substrate, the resulting product, 4-methylumbelliferone (which excites at 365 nm and emits at 440 nm) can be detected by a fluorescence plate reader. Data were normalized to the controls for basal activity (without enzyme) and 100% activity (with enzyme). The AC50 values were determined from concentration-response data modeled with the standard Hill equation.
# Assay buffer: 50 mM citric acid (titrated with potassium phosphate to pH 5.0), 0.01% Tween-20 (pH 5.0 is an optimal condition for this enzyme assay)
# 1536-well assay protocol for the alpha-glucosidase from human spleen homogenate:
# (1) Add 2 ul/well spleen homogenate (1 ug)
# (2) Add 23 nL compounds in DMSO solution. The final titration was 0.5 nM to 58 uM.
# (3) Add 2 ul of substrate (1 mM final)
# (4) Incubate at 37 C for 40 min
# (5) Add 2 ul stop solution (1M NaOH and 1M Glycine mixture, pH 10)
# (6) Detect the assay plate in a ViewLux plate reader (PerkinElmer) with Ex=365 nm and Em=440nm.
# Keywords: Alpha-glucosidase, Pompe Disease, pharmacological chaperone, chaperone therapy, high throughput screening, alpha-glucosidase inhibitor, MLSMR, MLSCN, NIH Roadmap, qHTS and NCGC
# Potency means the concentration at half of the fitted maximal effect.
SMILES,"activity change, both directions",Potency
O=c1[nH]cc(CCc2ccccc2)c2ncncc12,-8.37%,
CCC1OC23CCCCC2C(C#N)(C(=N)O3)C1(C#N)C#N (stereo not given),2.02% [at 31.5 µM],
CCCCN1C[C@H](O)[C@@H](O)[C@H](O)[C@H]1CO,-99.2%,
COc1cc(-c2cc(N3C(=O)Nc4ccccc4N3O)n[nH]2)cc(OC)c1OC,-4.58% [at 31.5 µM],
Cc1ccc(-c2cc(C(=O)N/N=C/c3c(C)nn(-c4ccccc4)c3C)n[nH]2)s1,2.38%,
Cc1ccc(N=Nc2c(N)nn(-c3ccccc3)c2N)cc1,4.65%,
C=CCCCCCCCCCCCc1ccco1,-13.3% [at 286 µM],
Cn1cnc2c(NCc3ccccc3)nc(NCCO)nc21,-19.8%,
O=c1oc2ccc3ccccc3c2cc1-c1nc(CCCBr)cs1,-0.41%,
O=c1oc2cc(O)ccc2cc1-c1nc2c(s1)CCc1ccccc1-2,,31.6 µM (active)
O=C(O)c1cc2c(ccc3ccccc32)o1,-0.045% [at 31.5 µM],
CCOC(=O)C(CC)(CCC(=O)O)c1csc(Nc2ccc(C)cc2)n1 (stereo not given),15% [at 31.5 µM],
CCC(C)NC(=O)CCC(=O)Nc1ccc2nc(N3CCOCC3)cc(C)c2c1 (stereo not given),20.8% [at 31.5 µM],
CCCCn1c(CN2CCN(c3cccc(Cl)c3)CC2)nc2c1c(=O)n(C)c(=O)n2C,-2.65% [at 31.5 µM],
CC(=O)Nc1ccc(S(=O)(=O)/N=C2/NC(=O)/C(=C\c3ccco3)S2)cc1,1.22% [at 31.5 µM],
O=C(CC(c1ccccc1)c1cc(Br)ccc1O)NCCN1CCOCC1 (stereo not given),4.56% [at 31.5 µM],
COc1ccc(CCn2c3c(c(=O)[nH]c2=S)CN(C(C)C)CN3)cc1OC,,44.7 µM (active)
CCc1ccc(-c2nc(-c3cc4ccc(OC(C)=O)cc4oc3=O)sc2C)cc1,3.56%,
CN(C(=O)N1CCN(S(=O)(=O)c2ccccc2)CC1)c1ccccc1,-16.2%,
COc1cc2c(cc1OC)-c1cc(OCc3ccccc3Cl)nc(=O)n1CC2,-3.52% [at 31.5 µM],

SMILES,"activity change, both directions",Potency
O=C(c1ccccc1)N1CCN(C(=O)c2ccccc2)CC1,0.493%,
Cn1c2c(c(=O)n(C)c1=O)CN(CCCN1CCOCC1)CN2,6.03% [at 31.5 µM],
CC1(C)CC(=O)c2cc(C(=O)NCc3ccco3)c(=O)n(-c3ccc(Cl)cc3)c2C1,-1.85% [at 31.5 µM],
CCC1C(=O)NCCN1Cc1nc(-c2ccc(C)s2)oc1C (stereo not given),2.96%,
COc1ccc(/C=C/c2nnc(NC(=O)COc3ccc(Cl)cc3)s2)cc1,-1.2%,
O=C(NC(C(=O)c1ccccc1)n1ccc(=O)[nH]c1=O)c1ccccc1 (stereo not given),-4.26% [at 31.5 µM],
COc1ccc(CCn2c3c(c(=O)[nH]c2=S)CN(c2ccccc2)CN3)cc1OC,,8.91 µM (active)
CCCn1c(N)c(CC)c(=O)[nH]c1=O,-3.88% [at 31.5 µM],
COc1ccc(C(=O)N2CCN(c3ccc([N+](=O)[O-])c(NCCc4ccc(OC)c(OC)c4)c3)CC2)cc1,8.22%,
CCCN1CNc2c(c(=O)[nH]c(=S)n2CCc2ccc(C)cc2)C1,,25.1 µM (active)
CC(=O)Nc1cccc2c1C(=O)NC2=O,-1.43% [at 31.5 µM],
CCCN1CNc2c(c(=O)[nH]c(=S)n2CCc2cccc(OC)c2OC)C1,,15.8 µM (active)
CC(C)(C)OC(=O)NCCCC[C@H](NC(=O)c1[nH]cnc1C(=O)Nc1ccc(CNC(=O)OC(C)(C)C)cc1)C(=O)OC(C)(C)C,-7.24%,
O=S(=O)(c1ccccc1Cl)N1CCOCC1,2.5%,
Cc1[nH]nc2c1C(c1ccc(OC(=O)c3ccco3)cc1)C(C#N)=C(N)O2 (stereo not given),1.59%,
CCCN1CNc2c(c(=O)[nH]c(=S)n2CCc2ccc(C)cc2C)C1,,39.8 µM (active)
C(=C\c1ccc2ccccc2n1)/c1ccc2c(c1)OCO2,16.2%,
CNc1ncnc2c1ncn2[C@H]1C[C@H](OP(=O)(O)O)[C@@H](COP(=O)(O)O)O1,2.81% [at 286 µM],
COc1ccc(NS(=O)(=O)c2ccc(O)c(NC(=O)c3cc4c(C)nn(-c5ccc(F)cc5)c4s3)c2)cc1,-1.49%,
O=S(=O)(c1ccc2c(c1)C(=NNc1ccccc1)c1cc(S(=O)(=O)N3CCOCC3)ccc1-2)N1CCOCC1,-3.62%,
